Many of the other results were omitted from the sample, so hits are more common in it than they were.
HT1080-NT tox: kills 2HG-producing HT-1080-NT fibrosarcoma cells; AID 686970; hit rate 1.6% among 360,000; Potency, µM (series often up to 46.1 µM), without a hit: top-dose activity, negative = less viability, actives largely listed as cytotoxic; HT-1080-NT fibrosarcoma viability, CellTiter-Glo ATP luminescence, 48 h;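 note: NT is the 2HG producing partner of a matched IDH1 knockdown line; potency is the fitted concentration of half-maximal effect; 0% = DMSO-treated cells and -100% = media-only wells without cells; nearly all actives have a fitted effect of over 55% in size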
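Fibrosarcoma NT cells, 750 per well in 5% FBS RPMI, were exposed to compound for 48 hours. Viability: CellTiter-Glo luminescence.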
IL-1B inflam inh: inhibitors of inflammasome signaling (IL-1 beta secretion); THP-1 LPS/ATP IL-1B secretion, AlphaLISA, 16 h; active compounds read low; activity change, % at 57.5 µM; hit rate 4.7% among 360,000; in the data active = activity change below about -50%; inconclusive = mostly about -30% to -49%
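Secreted IL-1B measured by AlphaLISA bead assay after 16 h compound exposure of THP-1 cells; compounds (final up to 57.5 uM) added 1 h before LPS (250 ng/mL) and ATP (1.25 mM) stimulation; lower signal means less secretion.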
TDP1 cell noCPT: qHTS for Inhibitors of human tyrosyl-DNA phosphodiesterase 1 (TDP1): qHTS in cells in absence of CPT. Potency, µM (top dose mostly 46.2 µM), for the others: at the top dose activity change, negative = growth inhibition, actives largely listed as inhibitors. hit rate 15% among 420,000. DT40 Tdp1-/- hTDP1 cells, no CPT, ATP luminescence, 48 h. AID 686978, 2013; note: potency is the fitted concentration of half-maximal effect; nearly all actives have a fitted effect of over 55% in size
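Growth of hTDP1-complemented DT40 Tdp1-knockout cells is measured by ATP luminescence after at least 48 hr compound exposure at 37 °C, with DMSO substituting for the 20 nM CPT used in the parallel screen.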
ALOX12 inh: ALOX12 (human) lipoxygenase inhibition; P18054; purified 12hLO, xylenol orange hydroperoxide absorbance; Potency, µM (titrated, usually from 108 µM), without a hit: at the highest dose activity change, negative = inhibition, actives largely listed as inhibitors; AID 1671190; hit rate 1.1% among 580,000; note: potency is the fitted concentration of half-maximal effect
Target sequence (P18054 whole entry, looked up): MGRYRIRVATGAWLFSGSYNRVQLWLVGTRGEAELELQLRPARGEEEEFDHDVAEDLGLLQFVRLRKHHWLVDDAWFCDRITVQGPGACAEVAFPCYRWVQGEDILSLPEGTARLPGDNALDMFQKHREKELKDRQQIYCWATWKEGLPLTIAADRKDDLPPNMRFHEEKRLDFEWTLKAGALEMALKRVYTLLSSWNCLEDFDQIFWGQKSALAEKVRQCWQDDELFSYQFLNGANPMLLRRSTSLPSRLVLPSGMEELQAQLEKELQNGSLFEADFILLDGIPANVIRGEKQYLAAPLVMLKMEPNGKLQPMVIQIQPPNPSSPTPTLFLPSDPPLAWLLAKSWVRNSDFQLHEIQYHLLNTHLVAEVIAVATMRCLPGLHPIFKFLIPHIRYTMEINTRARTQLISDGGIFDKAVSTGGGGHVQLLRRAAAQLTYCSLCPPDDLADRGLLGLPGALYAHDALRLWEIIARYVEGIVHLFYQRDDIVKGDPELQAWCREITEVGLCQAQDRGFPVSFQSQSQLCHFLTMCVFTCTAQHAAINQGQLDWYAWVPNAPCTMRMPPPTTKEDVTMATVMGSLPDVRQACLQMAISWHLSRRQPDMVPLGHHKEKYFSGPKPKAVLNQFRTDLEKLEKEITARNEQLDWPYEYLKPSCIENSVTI
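Purified human 12hLO (150 nM final) in 25 mM Hepes, 0.01% Triton X-100, pH 7.0 was preincubated 15 min at room temperature with compound. Then 40 uM arachidonic acid was added, 30 min. Hydroperoxide was read by Fe-XO absorbance ratio 573/405 nm.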
DT40 TDP1 CPT: growth inhibition of DT40 Tdp1-/-;hTDP1 cells with camptothecin (screen for TDP1 inhibitors). Potency, µM (highest dose often 46.2 µM), inactives show top-dose activity change, negative = growth inhibition, most hits filed as inhibitors. chicken DT40 Tdp1-/-;hTDP1 cells + 20 nM CPT, ATP luminescence, 48 h. hit rate 12% among 420,000; note: potency is the fitted concentration of half-maximal effect; nearly all actives have a fitted effect of over 55% in size
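Cell growth measured by CellTiter-Glo luminescence after a minimum 48 h, 37 C compound exposure with 20 nM CPT in Tdp1-knockout DT40 cells stably expressing hTDP1, seeded 400/well; qHTS titration format.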
HT1080 IDH1KD tx: HT-1080 IDH1 knockdown cell toxicity (counter line). hit rate 2% among 360,000. Potency, µM (top dose mostly 46.1 µM), for the others: top-dose activity, negative = toxicity, actives largely listed as cytotoxic. HT-1080 IDH1 knockdown viability, ATP luminescence, 48 h. AID 686971;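 note: potency is the fitted concentration of half-maximal effect; 0% = DMSO wells and -100% = cell-free medium wells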
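HT-1080-IDH1KD cells (IDH1 knocked down), 750/well in RPMI with 5% FBS, treated with compound 48 h at 37 degrees C. Viability by CellTiter-Glo luminescence, normalised to DMSO and no-cell wells; concentration-response curves classed.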
* hit, by the source's call; i = inactive; ? = inconclusive; / = no result shown; [ ] = another dose, or the depositor's remark. Unless noted, calls come from the whole dose curve; as a rule, active = well fitted curve in the direction sought with a large enough effect; inconclusive = small, poorly fitted or top-dose-only effect, or another doubt; inactive = no such curve, though single readings can be large; an effect the other way counts as inactive or inconclusive. Unless noted, % is set by controls: 0 for no effect and ±100 for the full control effect.

SMILES	HT1080-NT tox	IL-1B inflam inh	TDP1 cell noCPT	ALOX12 inh	DT40 TDP1 CPT	HT1080 IDH1KD tx
C#CCNc1cc(-c2ccccc2)nc2ncnn12	-1%	21	3%	-5%	-7%	6%
CC(=O)N1CCN(C(=O)c2cccc(S(=O)(=O)N3c4ccccc4CC3C)c2)CC1 (stereo not drawn)	2%	34	-26%	13%	-9%	-4%
COc1ccc(CCNC(=O)CSc2cn(CCNC(=O)c3cccc(C(F)(F)F)c3)c3ccccc23)cc1OC	/	/	15µM*	0%	21µM*	/
COc1ccc(CCNC2=C(Cl)C(=O)N(CCc3ccccc3)C2=O)cc1OC	-2%	0	21µM*	-7%	?	-4%
O=C(NCc1ccccc1)c1ccc2nc(-c3ccccc3)c(-c3ccccc3)nc2c1	/	/	/	-27%	/	/
CCCCS/C(N)=N/N=C/c1cc(C)ccc1O	?	-29	5.2µM*	162%	4.1µM*	?
N#CCSc1nc2sc3c(c2c(=O)n1C1CCCCC1)CCCC3	-7%	?	23µM*	?	?	-7%
O=C(COc1ccccc1Cl)Nc1cc(NC(=O)COc2ccccc2Cl)cc(C(=O)O)c1	-18%	20	-12%	20%	1%	-4%
O=C(c1ccco1)N1CCN(C(c2cccs2)c2sc3ncnn3c2O)CC1 (stereo not drawn)	2%	6	4%	-4%	4%	14%
COCCn1c(CN(C)Cc2ccccc2)nc2c1c(=O)n(C)c(=O)n2C	18%	46	?	6%[57.4 µM]	?	-11%
Cc1nn2c(-c3cccc(NC(=O)c4ccccc4)c3)nnc2c2ccccc12	/	/	2.9µM*	-8%	4.6µM*	/
CC1CCCC(NC(=O)C2N(CCCN3CCCC3)C(=O)C3C(C(=O)Nc4cccc(Cl)c4)C4C=CC32O4)C1C (stereo not drawn)	-22%	-57*	?	-9%	-2%	-29%
CC(/C=C/c1ccc2c(c1)OCO2)=N/NC(=O)c1ccc(C)nc1	-19%	i	23µM*	26%	?	-26%
CCCNC(=O)NC(=O)CN(Cc1cccs1)C1CC1	/	/	/	-7%	/	/
COc1cccc(C(=O)/C=C/c2ccc(N3CCCCC3)c([N+](=O)[O-])c2)c1	?	-96*	?	-4%	18µM*	?
Cc1ccc(CNC(=O)CN2C(=O)CC(c3ccc(C)c(C)c3)=Nc3ccccc32)cc1	/	/	?	-18%	?	/
CC(C)N1CCC1(C)C(=O)Nc1cccc(C#N)c1 (stereo not drawn)	6%	34	0%	-1%	-1%	?
COc1ccccc1CC(=O)N1CCCN(CCc2ccccc2)c2ccccc21	/	/	/	-23%	/	/
COCCCNCCCCOc1ccc(C)cc1[N+](=O)[O-]	0%	-6	-28%	-31%	0%	0%
CCCCCCn1c(SCCC(=O)O)nc2c1c(=O)[nH]c(=O)n2C	/	/	/	0%	/	/
NC(c1ccccc1)c1csc(NC(=O)Nc2ccc(OC(F)(F)F)cc2)n1 (stereo not drawn)	?	-24	-107%	?	23µM*	18µM*
C=CCn1c(SCC(=O)c2[nH]c(C)c(C(=O)OCC)c2C)nc2scc(-c3ccc(OC)c(OC)c3)c2c1=O	5%	-8	13µM*	-20%	15µM*	21%
CCNC(=O)C(=O)NCc1ccco1	/	/	/	-47%	/	/
Nc1[nH]c(C(=O)c2ccc(Br)cc2)c(-c2ccncc2)c1C(=O)c1ccccc1	/	/	/	-1%	/	/
CCC(C)NC(=O)Cn1c(-c2ccccc2)cc2ccccc21 (stereo not drawn)	/	/	/	-21%	/	/
SMILES	HT1080-NT tox	IL-1B inflam inh	TDP1 cell noCPT	ALOX12 inh	DT40 TDP1 CPT	HT1080 IDH1KD tx
CN(Cc1ccc(Cl)s1)C(=O)CSc1nnc(COc2ccccc2Cl)n1C	/	/	/	12%	/	/
Cc1ccccc1NC(=O)CNc1nc(Nc2ccccc2)nc(Nc2ccccc2)n1	/	/	/	16µM*	/	/
CCN(CC)c1ccc(CNC(=O)c2ccc3c(c2)n(C)c(=O)c2ccnn23)cc1	/	/	/	-12%	/	/
COc1ccc(Cl)cc1Nc1nc(-c2sc(NC(=O)c3ccco3)nc2C)cs1	4%	-8	?	?	?	-17%
COc1cc(/C=C2/C(=O)NN(c3cccc(F)c3)C2=O)ccc1OC(=O)c1ccco1	-6%	-8	16µM*	45µM*	?	1%
Cc1cc(C)c2c(CN(Cc3ccccc3)Cc3ccccc3)cc(=O)oc2c1	-17%	18	16µM*	0%	23µM*	-20%
COC(=O)[C@]12C[C@H](CC(=O)N3CCCC3)C(=O)N(Cc3ccc4c(c3)OCO4)C1=C[C@H](C(C)(C)C)O[C@@H]2C	/	/	/	-7%	/	/
O=C(c1ccc(C(F)(F)F)cc1)N1CCC2(C1)C(=O)N(c1ccccc1)c1ccccc12 (stereo not drawn)	/	/	/	6%[6.33 µM]	/	/
O=C(c1cc(Cl)ccc1Cl)N1CCN(c2cc(-c3ccccc3)[nH]n2)CC1	/	/	/	34%	/	/
COc1ccc2c(c1)cc(C(=O)N1Cc3[nH]cnc3CC1C(=O)O)n2C (stereo not drawn)	/	/	/	35%	/	/
Cc1ccc(-n2c(C)cc(C(=O)CSc3n[nH]c(N)n3)c2C)cc1	1%	9	13µM*	-26%	?	?
CCS(=O)(=O)N1N=C(c2ccccc2)CC1c1ccc2nccnc2c1 (stereo not drawn)	9%	-3	10µM*	13%	?	1%
COc1ccc(C(=O)C2CCCN(C(=O)Cn3nc(C)nc3C)C2)cc1F (stereo not drawn)	0%	19	-14%	13%	-6%	2%
CN(Cc1cn(-c2ccccc2)nc1-c1ccc2c(c1)OCO2)Cc1nccn1C	-2%	?	23µM*	-2%	26µM*	-8%
Cc1ccc(-n2cnnc2SCc2nc3ccccc3o2)c(C)c1	/	/	/	12%	/	/
CCN(CC)CCn1c2ccccc2c2nc3ccc([N+](=O)[O-])cc3cc21	-28%	-16	4.6µM*	-3%	8.2µM*	-30%
CON(C)C(=O)CC(CNC(=O)OC(C)(C)C)c1ccc(Cl)cc1 (stereo not drawn)	1%	4	15µM*	-4%	?	-3%

Bioassay records: PubChem, National Center for Advancing Translational Sciences (NCATS)
